Among the data in publication PMC7862700, “An all-to-all approach to the identification of sequence-specific readers for epigenetic DNA modifications on cytosine” are binding signal values, retold here.

Holding throughout (test): DAPPL (digital affinity profiling via proximity ligation, sequencing); 10 mM Tris-HCl pH 7.5, 50 mM NaCl, 1 mM DTT, 4% glycerol, room temperature, 30 min; GST-TFs on glutathione beads, 16-mer random dsDNA library, 0.1% formaldehyde crosslink after washing; high values mean tight binding
Holding throughout (settings): protein: recombinant; tags: N-terminal GST; dsDNA, one strand shown

One experiment addresses T1, FLI1 (Homo sapiens, UniProt Q01543 1-452).
T1 sequence: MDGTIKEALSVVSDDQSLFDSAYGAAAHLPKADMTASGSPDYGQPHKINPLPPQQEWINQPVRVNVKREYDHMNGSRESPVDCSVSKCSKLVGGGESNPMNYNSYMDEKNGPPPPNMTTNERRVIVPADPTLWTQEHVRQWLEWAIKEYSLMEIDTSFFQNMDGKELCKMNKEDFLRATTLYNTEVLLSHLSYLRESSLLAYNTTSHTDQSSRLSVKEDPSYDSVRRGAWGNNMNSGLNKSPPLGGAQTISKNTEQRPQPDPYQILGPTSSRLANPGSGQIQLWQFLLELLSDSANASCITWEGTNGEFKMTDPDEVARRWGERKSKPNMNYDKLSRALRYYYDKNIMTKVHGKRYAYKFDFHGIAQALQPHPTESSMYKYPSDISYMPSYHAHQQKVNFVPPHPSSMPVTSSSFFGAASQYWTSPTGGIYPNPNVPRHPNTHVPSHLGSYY
An outline of the steps: (§1)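 Binding signal is given per hexamer as its read frequency for a factor divided by its frequency in the tag-only sample. GST-fused human transcription factors were expressed in yeast, captured on glutathione beads, barcoded with DNA and pooled with that sample, then incubated with 200 nmole of a 16-mer random double-stranded DNA library in Tris/NaCl/DTT/glycerol buffer for 30 min at room temperature. The pools were then washed, crosslinked, proximity-ligated, amplified by PCR and sequenced on an Illumina NextSeq500.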

The target of another experiment is T2, ELK1 (Homo sapiens, UniProt P19419 1-428).
T2 sequence: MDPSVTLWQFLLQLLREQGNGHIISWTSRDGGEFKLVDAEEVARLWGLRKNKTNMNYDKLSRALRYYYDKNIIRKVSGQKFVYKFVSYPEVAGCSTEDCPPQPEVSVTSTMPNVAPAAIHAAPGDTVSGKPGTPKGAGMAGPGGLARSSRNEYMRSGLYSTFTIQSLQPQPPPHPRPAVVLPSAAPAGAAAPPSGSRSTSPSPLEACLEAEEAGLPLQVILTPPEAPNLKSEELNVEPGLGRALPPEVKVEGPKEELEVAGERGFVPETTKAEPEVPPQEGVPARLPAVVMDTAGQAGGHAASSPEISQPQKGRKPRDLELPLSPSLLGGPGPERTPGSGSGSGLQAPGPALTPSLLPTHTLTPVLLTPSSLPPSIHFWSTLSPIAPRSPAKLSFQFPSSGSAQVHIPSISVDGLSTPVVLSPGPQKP
An outline of the steps: as §1

A further experiment concerns the target T3, GABPA (Homo sapiens, UniProt Q06546 1-454).
T3 sequence: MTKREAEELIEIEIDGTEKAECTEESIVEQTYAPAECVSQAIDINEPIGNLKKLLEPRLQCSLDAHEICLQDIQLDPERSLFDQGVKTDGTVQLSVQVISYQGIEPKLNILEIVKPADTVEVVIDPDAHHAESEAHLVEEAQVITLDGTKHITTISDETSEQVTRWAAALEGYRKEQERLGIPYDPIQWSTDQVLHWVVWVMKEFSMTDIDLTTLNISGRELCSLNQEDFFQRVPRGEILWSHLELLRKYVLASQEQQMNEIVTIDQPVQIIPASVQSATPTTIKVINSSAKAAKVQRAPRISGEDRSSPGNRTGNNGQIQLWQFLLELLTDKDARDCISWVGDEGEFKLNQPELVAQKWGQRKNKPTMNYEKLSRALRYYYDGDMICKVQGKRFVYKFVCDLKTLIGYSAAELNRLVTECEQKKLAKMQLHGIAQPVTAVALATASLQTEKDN
A digest of the protocol: as §1

A further experiment concerns the target T4, ERG (Homo sapiens, UniProt P11308 1-479).
T4 sequence: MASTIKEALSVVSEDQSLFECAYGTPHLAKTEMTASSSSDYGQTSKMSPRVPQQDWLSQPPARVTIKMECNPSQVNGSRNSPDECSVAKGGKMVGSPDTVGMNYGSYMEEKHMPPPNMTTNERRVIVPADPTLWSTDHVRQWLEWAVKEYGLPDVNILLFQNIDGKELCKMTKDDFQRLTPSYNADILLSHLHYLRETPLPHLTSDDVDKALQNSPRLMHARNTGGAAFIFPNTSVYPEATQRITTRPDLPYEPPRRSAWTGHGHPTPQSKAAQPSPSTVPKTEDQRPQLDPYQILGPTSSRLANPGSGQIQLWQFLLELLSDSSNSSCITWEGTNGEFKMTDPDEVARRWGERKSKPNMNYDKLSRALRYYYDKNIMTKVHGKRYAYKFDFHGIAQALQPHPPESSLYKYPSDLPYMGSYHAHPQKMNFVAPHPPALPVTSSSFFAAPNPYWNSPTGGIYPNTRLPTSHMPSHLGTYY
A digest of the protocol: as §1

A further experiment addresses ELF1 (Homo sapiens, UniProt P32519 1-619). A digest of the protocol: as §1
Another experiment has as its target T5, EHF (Homo sapiens, UniProt Q9NZC4 1-300).
T5 sequence: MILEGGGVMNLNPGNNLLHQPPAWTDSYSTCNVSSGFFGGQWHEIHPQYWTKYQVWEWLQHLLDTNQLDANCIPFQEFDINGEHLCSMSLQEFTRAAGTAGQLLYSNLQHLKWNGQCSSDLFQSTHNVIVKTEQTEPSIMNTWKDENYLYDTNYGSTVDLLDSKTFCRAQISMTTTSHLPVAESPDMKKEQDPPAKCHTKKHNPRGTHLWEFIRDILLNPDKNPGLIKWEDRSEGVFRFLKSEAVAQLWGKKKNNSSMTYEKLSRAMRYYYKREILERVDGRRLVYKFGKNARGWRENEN
An outline of the steps: as §1

The target of the next experiment is SPI1 (Homo sapiens, UniProt P17947 1-270). A digest of the protocol:
as §1

The next experiment addresses SPIB (Homo sapiens, UniProt Q01892 1-262). An outline of the steps:
as §1

The next experiment deals with T6, ELK3 (Homo sapiens, UniProt P41970 1-407).
T6 sequence: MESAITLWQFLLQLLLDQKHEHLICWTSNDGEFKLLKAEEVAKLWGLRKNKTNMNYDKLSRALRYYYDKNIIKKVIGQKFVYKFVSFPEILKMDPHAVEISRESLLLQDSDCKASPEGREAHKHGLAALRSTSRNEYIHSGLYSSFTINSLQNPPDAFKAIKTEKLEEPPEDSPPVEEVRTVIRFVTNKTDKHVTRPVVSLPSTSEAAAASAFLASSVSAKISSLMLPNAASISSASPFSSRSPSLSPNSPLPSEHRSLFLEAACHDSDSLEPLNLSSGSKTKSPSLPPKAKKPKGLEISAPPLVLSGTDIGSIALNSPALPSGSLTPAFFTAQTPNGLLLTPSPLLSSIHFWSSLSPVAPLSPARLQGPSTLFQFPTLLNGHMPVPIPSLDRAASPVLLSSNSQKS
An outline of the steps:
as §1

SPIB, sequence (Q01892 whole entry): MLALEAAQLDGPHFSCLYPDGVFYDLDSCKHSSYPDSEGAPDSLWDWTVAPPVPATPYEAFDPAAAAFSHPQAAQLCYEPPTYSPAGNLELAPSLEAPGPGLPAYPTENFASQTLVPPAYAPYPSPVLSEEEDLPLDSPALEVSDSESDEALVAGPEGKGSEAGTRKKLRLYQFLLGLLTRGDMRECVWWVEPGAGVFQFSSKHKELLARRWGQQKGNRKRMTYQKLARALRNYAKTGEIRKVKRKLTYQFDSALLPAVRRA
ELF1, sequence (P32519 whole entry): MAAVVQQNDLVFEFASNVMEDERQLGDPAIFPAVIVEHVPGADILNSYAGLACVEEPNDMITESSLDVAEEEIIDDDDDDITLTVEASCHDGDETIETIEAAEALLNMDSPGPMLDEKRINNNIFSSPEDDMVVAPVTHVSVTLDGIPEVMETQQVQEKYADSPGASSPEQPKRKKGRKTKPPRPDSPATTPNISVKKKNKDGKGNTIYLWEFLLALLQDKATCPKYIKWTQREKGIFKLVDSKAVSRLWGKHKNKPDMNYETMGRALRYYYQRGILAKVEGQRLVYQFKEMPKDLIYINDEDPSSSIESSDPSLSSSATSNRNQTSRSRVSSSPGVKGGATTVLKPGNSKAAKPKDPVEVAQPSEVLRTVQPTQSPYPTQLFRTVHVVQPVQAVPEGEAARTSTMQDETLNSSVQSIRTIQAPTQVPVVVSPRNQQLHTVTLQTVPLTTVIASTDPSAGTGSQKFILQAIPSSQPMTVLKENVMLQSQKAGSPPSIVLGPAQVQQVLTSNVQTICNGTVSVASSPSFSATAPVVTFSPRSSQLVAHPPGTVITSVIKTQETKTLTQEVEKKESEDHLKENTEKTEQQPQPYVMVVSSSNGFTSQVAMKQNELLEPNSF

Regarding GTATTA, the binding signal with FLI1 is 1.17 fold enrichment (6-mer frequency, TF over GST control); with ELK1 it was 1.2 fold enrichment (6-mer frequency, TF over GST control); with GABPA, 1.07 fold enrichment (6-mer frequency, TF over GST control); with ERG it was 1.12 fold enrichment (6-mer frequency, TF over GST control); with ELF1, 1.11 fold enrichment (6-mer frequency, TF over GST control); with EHF, 1.03 fold enrichment (6-mer frequency, TF over GST control). Moreover, the binding signal is 1.04 fold enrichment (6-mer frequency, TF over GST control) with SPI1; 1.07 fold enrichment (6-mer frequency, TF over GST control) in the experiment with SPIB; 1.06 fold enrichment (6-mer frequency, TF over GST control) with ELK3.
On to CTAGAT, for which the binding signal is 1.13 fold enrichment (6-mer frequency, TF over GST control) with FLI1; 1.18 fold enrichment (6-mer frequency, TF over GST control) in the experiment with ELK1; 1.23 fold enrichment (6-mer frequency, TF over GST control) in the experiment with GABPA; 1.12 fold enrichment (6-mer frequency, TF over GST control) in the experiment with ERG; 1.15 fold enrichment (6-mer frequency, TF over GST control) with ELF1; 1.17 fold enrichment (6-mer frequency, TF over GST control) in the experiment with EHF. Further, the binding signal with SPI1 was 1.2 fold enrichment (6-mer frequency, TF over GST control); with SPIB, 1.17 fold enrichment (6-mer frequency, TF over GST control); with ELK3, 1.16 fold enrichment (6-mer frequency, TF over GST control).
On to TTAGCT, for which the binding signal is 1.13 fold enrichment (6-mer frequency, TF over GST control) with FLI1; 1.21 fold enrichment (6-mer frequency, TF over GST control) with ELK1; 1.23 fold enrichment (6-mer frequency, TF over GST control) with GABPA; 1.15 fold enrichment (6-mer frequency, TF over GST control) with ERG; 1.27 fold enrichment (6-mer frequency, TF over GST control) with ELF1; 1.2 fold enrichment (6-mer frequency, TF over GST control) with EHF. The binding signal with SPI1 is 1.2 fold enrichment (6-mer frequency, TF over GST control); with SPIB, 1.19 fold enrichment (6-mer frequency, TF over GST control); with ELK3, 1.18 fold enrichment (6-mer frequency, TF over GST control).
GCATTT: the binding signal in the experiment with FLI1 was 1.38 fold enrichment (6-mer frequency, TF over GST control); in the experiment with ELK1, 1.38 fold enrichment (6-mer frequency, TF over GST control); with GABPA, 1.36 fold enrichment (6-mer frequency, TF over GST control); with ERG, 1.3 fold enrichment (6-mer frequency, TF over GST control); with ELF1, 1.33 fold enrichment (6-mer frequency, TF over GST control); with EHF it was 1.37 fold enrichment (6-mer frequency, TF over GST control). Also, the binding signal with SPI1 was 1.58 fold enrichment (6-mer frequency, TF over GST control); in the experiment with SPIB, 1.38 fold enrichment (6-mer frequency, TF over GST control); in the experiment with ELK3, 1.4 fold enrichment (6-mer frequency, TF over GST control).
For TTGAAT, the binding signal was 1.11 fold enrichment (6-mer frequency, TF over GST control) in the experiment with FLI1; 1.08 fold enrichment (6-mer frequency, TF over GST control) in the experiment with ELK1; 1.15 fold enrichment (6-mer frequency, TF over GST control) with GABPA; 1.1 fold enrichment (6-mer frequency, TF over GST control) in the experiment with ERG; 1.12 fold enrichment (6-mer frequency, TF over GST control) in the experiment with ELF1; 1.11 fold enrichment (6-mer frequency, TF over GST control) with EHF. For the same sequence, the binding signal was 1.12 fold enrichment (6-mer frequency, TF over GST control) in the experiment with SPI1; 1.03 fold enrichment (6-mer frequency, TF over GST control) in the experiment with SPIB; 1.04 fold enrichment (6-mer frequency, TF over GST control) with ELK3.
With CCCGAA, the binding signal is 1.44 fold enrichment (6-mer frequency, TF over GST control) in the experiment with FLI1; 1.26 fold enrichment (6-mer frequency, TF over GST control) with ELK1; 1.51 fold enrichment (6-mer frequency, TF over GST control) with GABPA; 1.18 fold enrichment (6-mer frequency, TF over GST control) in the experiment with ERG; 1.39 fold enrichment (6-mer frequency, TF over GST control) with ELF1; 1.3 fold enrichment (6-mer frequency, TF over GST control) with EHF. Further, the binding signal in the experiment with SPI1 was 1.36 fold enrichment (6-mer frequency, TF over GST control); with SPIB it was 1.27 fold enrichment (6-mer frequency, TF over GST control); with ELK3, 1.2 fold enrichment (6-mer frequency, TF over GST control).
Consider TTCTTA, for which the binding signal in the experiment with FLI1 was 1.42 fold enrichment (6-mer frequency, TF over GST control); in the experiment with ELK1 it was 1.43 fold enrichment (6-mer frequency, TF over GST control); with GABPA, 1.37 fold enrichment (6-mer frequency, TF over GST control); with ERG, 1.4 fold enrichment (6-mer frequency, TF over GST control); with ELF1, 1.37 fold enrichment (6-mer frequency, TF over GST control); in the experiment with EHF it was 1.28 fold enrichment (6-mer frequency, TF over GST control). Moreover, the binding signal is 1.34 fold enrichment (6-mer frequency, TF over GST control) with SPI1; 1.28 fold enrichment (6-mer frequency, TF over GST control) with SPIB; 1.5 fold enrichment (6-mer frequency, TF over GST control) with ELK3.
